Activity calls are given as the source filed them.
What was measured:
[1] = test system: Plasmodium falciparum Sir2 (PF13_0152, Sir2A); assay: Plasmodium falciparum Sir2A binding compounds – biochemical, small-molecule microarray, 635 nm fluorescence, primary screen (AID 1098); details: fluorescence 635 nm, higher = more signal;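 further: score merges spot fluorescence intensity with its signal-to-noise ratio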
[2] = probe aDKK1 binding to arrayed compounds – biochemical, biotinylated probe, 635/667 nm fluorescence, primary screen (AID 1099); details: small-molecule microarray, higher = more signal;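 further: score merges 667nm spot fluorescence with signal to noise across triplicate slides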
[3] = probe aCHRDL2 binding to arrayed compounds – biochemical, biotinylated probe, 635/667 nm fluorescence, primary screen (AID 1100); details: small-molecule microarray, higher = more signal
[4] = change in splice reporter luminescence, either direction, cell-based, HEK293, spliceosome inhibition project, primary screen (AID 1101); details: HEK293 splicing luciferase reporter, 24 h, higher = more signal, called active from +8 up or from −8 down;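 further: HEK293 cells carrying a splicing-competent luciferase reporter gene; test concentration not given here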
[5] = target: Fibroblast growth factor 10 (Homo sapiens) (UniProt O15520); assay: compounds binding fibroblast growth factor 10 – biochemical, small-molecule microarray, 635 nm fluorescence, primary screen (AID 1102); details: FGF10 binding, fluorescence 635 nm, higher = more signal
Sequence of Fibroblast growth factor 10 (Homo sapiens) (O15520 whole entry, looked up): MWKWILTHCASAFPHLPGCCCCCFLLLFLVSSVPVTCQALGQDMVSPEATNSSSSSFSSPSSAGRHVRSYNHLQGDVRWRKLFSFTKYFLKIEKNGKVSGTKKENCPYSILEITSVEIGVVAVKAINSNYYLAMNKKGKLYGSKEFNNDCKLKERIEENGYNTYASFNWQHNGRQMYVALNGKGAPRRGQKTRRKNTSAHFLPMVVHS

[6] = test system: glycogen synthase kinase-3 (GSK3A per assay name; protocol says GSK3B); assay: compounds binding glycogen synthase kinase-3 – biochemical, small-molecule microarray, 635 nm fluorescence, GSK3A, primary screen (AID 1103); details: fluorescence 635 nm, higher = more signal; further: the record names both GSK3A and GSK3B
[7] = target: Epidermal growth factor receptor (Homo sapiens) (UniProt P00533); assay: compounds binding epidermal growth factor receptor – biochemical, small-molecule microarray, 635 nm fluorescence, primary screen (AID 1104); details: EGFR binding, higher = more signal;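 further: score merges 667 nm emission intensity with spot signal to noise over triplicate slides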
Sequence of Epidermal growth factor receptor (Homo sapiens) (P00533 whole entry, looked up): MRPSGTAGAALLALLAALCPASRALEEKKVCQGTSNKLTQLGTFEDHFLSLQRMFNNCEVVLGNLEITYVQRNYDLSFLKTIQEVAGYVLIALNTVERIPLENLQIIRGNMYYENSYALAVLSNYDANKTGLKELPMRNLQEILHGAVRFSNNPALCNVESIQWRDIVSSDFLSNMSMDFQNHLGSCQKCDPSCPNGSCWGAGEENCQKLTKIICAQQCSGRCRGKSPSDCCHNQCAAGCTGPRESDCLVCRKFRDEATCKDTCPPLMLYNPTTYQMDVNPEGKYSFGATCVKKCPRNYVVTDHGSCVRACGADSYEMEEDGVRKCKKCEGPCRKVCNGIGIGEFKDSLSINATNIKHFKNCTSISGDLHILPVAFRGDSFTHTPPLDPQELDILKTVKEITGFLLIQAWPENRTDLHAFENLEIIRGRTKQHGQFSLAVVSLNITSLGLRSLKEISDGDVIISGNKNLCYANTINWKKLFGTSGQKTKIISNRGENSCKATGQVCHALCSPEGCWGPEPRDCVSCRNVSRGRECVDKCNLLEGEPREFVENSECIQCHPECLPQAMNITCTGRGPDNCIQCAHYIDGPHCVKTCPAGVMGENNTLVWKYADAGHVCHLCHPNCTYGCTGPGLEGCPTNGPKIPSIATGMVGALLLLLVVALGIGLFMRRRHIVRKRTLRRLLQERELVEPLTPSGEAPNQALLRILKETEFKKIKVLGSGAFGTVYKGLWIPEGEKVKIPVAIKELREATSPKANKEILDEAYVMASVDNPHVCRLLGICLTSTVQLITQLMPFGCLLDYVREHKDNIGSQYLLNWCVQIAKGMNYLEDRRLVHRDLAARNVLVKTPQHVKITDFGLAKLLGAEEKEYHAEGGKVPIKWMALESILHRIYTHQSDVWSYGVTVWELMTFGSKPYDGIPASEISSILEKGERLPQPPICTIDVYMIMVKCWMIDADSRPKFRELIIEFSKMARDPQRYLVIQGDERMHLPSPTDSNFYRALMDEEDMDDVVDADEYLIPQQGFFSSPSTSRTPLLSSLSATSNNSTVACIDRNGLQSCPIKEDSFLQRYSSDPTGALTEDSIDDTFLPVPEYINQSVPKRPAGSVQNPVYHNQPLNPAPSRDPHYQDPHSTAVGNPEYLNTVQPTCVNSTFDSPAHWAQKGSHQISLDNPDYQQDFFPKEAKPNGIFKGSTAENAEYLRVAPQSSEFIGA

[8] = target: Follistatin-related protein 3 (Homo sapiens) (UniProt O95633); assay: compounds binding follistatin-related protein 3 – biochemical, small-molecule microarray, 635 nm fluorescence, primary screen (AID 1105); details: FSTL3 binding, higher = more signal;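 further: score merges emission near 667 nm and signal to noise per printed spot across three slides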
Sequence of Follistatin-related protein 3 (Homo sapiens) (O95633 whole entry, looked up): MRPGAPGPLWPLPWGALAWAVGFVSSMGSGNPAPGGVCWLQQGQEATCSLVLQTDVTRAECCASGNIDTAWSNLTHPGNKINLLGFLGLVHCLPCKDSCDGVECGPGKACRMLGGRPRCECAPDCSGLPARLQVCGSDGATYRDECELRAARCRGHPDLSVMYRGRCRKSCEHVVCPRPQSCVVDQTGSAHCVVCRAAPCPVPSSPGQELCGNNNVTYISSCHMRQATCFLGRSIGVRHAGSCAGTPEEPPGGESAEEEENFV

[9] = target: Dickkopf-related protein 1 (Homo sapiens) (UniProt O94907); assay: small molecules binding DKK1 protein – biochemical, small-molecule microarray, 635 nm fluorescence scan, primary screen (AID 1106); details: higher = more signal;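 further: score merges emission near 667 nm with signal to noise over three replicate slides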
Sequence of Dickkopf-related protein 1 (Homo sapiens) (O94907 whole entry, looked up): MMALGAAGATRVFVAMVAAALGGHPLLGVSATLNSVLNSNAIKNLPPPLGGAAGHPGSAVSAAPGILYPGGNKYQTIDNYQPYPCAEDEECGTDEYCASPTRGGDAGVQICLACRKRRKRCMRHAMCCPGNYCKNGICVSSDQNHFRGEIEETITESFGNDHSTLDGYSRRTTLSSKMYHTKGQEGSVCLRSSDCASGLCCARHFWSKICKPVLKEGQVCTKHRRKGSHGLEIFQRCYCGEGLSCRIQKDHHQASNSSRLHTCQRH

[10] = test system: Inhibin beta A chain (activin A); assay: small molecules binding activin A – biochemical, small-molecule microarray, 635 nm fluorescence scan, primary screen (AID 1107); details: INHBA, higher = more signal;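 further: mouse activin A protein probed at 4.33 µg/mL on printed slides; score merges bound-protein fluorescence near 667 nm with spot signal-to-noise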
[11] = test system: Human papillomavirus type 1a protein E7 (residues 44-93); assay: small molecules binding HPV E7 44-93 – biochemical, small-molecule microarray, residues 44-93, 635 nm fluorescence, primary screen (AID 1108); details: fluorescence 635 nm, higher = more signal;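 further: E7 fragment applied at 1 µg/mL in TBST for 1 h at 4 C; score combines spot fluorescence with its signal to noise ratio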
[12] = hepatitis C replication reporter changes, two-sided – Huh7 cells, luciferase reporter, HCV replication inhibitor project, primary screen (AID 1109); details: Huh7 HCV replicon luciferase reporter, 48 h; higher = more signal;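 further: huh7 hepatoma cells harbouring a luciferase neomycin HCV replicon reporter; luciferase luminescence as measure of HCV replicon replication; test concentration not given here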
[13] = target: Left-right determination factor 2 (Homo sapiens) (UniProt O00292); assay: small molecules binding LEFTY2 protein – biochemical, small-molecule microarray, 635 nm fluorescence scan, primary screen (AID 1110); details: higher = more signal
Sequence of Left-right determination factor 2 (Homo sapiens) (O00292 whole entry, looked up): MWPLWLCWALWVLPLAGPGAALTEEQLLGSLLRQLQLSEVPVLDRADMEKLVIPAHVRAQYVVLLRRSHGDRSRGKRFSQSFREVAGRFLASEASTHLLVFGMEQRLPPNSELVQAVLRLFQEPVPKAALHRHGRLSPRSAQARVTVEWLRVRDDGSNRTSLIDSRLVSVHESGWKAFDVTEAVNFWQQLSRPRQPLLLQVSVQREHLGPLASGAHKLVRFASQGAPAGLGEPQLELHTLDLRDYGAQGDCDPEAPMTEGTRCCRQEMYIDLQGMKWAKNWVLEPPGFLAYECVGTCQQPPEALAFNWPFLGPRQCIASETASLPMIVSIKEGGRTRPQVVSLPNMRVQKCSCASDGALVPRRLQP

[14] = target: Calmodulin-1 (Homo sapiens) (UniProt P0DP23); assay: small molecules binding calmodulin-1 with EGTA – biochemical, small-molecule microarray, Cy5-labelled CALM1, profiling panel (AID 1111); details: Cy5-CALM1 binding fluorescence, higher = more signal;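 further: labelled calmodulin applied in Tris saline Tween buffer holding calcium plus EGTA and DTT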
[15] = target: Calmodulin-1 (Homo sapiens) (UniProt P0DP23); assay: small molecules binding Ca-loaded calmodulin-1 – biochemical, small-molecule microarray, Cy5-labelled CALM1, plus calcium, artefact control for SMM control-protein annotation, profiling panel (AID 1112); details: Cy5-CALM1 binding fluorescence, higher = more signal;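 further: score merges spot fluorescence with signal to noise from triplicate slides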
[16] = probe aWnt5a binding to arrayed compounds – biochemical, biotinylated probe, 635/667 nm fluorescence, primary screen (AID 1113); details: small-molecule microarray, higher = more signal;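 further: score merges 667 nm fluorescence intensity with signal-to-noise per printed feature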
[17] = probe aShh binding to arrayed compounds – biochemical, biotinylated probe, 635/667 nm fluorescence, primary screen (AID 1114); details: small-molecule microarray, higher = more signal;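 further: probe is biotin-labelled aShh protein from a stem cell growth factor screen; measures binding of labelled protein to compounds printed on the slide; score merges feature fluorescence at 667 nm with signal-to-noise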
[18] = probe aNog binding to arrayed compounds – biochemical, biotinylated probe, 635/667 nm fluorescence, primary screen (AID 1115); details: small-molecule microarray, higher = more signal;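 further: probe is biotinylated aNog protein used at 0.15 µg/mL for 1 h at 4 C; z-score combines 667 nm fluorescence of each spot with its signal to noise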
[19] = target: Torsin-1A-interacting protein 1 (Homo sapiens) (UniProt Q5JTV8); assay: compound microarray binding of lysate hLAP1 – cell lysate, small-molecule microarray, COS7 lysate, 635/667 nm fluorescence, primary screen (AID 1116); details: 635 nm fluorescence, higher = more signal
Sequence of Torsin-1A-interacting protein 1 (Homo sapiens) (Q5JTV8 whole entry, looked up): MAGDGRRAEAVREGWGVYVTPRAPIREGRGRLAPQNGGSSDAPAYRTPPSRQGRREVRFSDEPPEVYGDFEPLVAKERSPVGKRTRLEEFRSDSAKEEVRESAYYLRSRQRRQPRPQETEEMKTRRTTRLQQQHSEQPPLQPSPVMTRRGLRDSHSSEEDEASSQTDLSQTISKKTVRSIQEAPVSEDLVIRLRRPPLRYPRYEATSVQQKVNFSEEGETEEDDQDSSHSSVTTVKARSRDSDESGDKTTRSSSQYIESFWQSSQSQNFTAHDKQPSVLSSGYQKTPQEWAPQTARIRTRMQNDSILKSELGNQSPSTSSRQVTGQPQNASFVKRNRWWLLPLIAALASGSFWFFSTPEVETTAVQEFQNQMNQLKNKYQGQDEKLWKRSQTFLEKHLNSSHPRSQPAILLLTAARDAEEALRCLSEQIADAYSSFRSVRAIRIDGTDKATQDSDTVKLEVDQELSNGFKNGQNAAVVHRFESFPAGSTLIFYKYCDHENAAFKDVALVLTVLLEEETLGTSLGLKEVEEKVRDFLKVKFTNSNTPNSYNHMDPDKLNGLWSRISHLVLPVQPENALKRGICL

[20] = target: Alpha-bungarotoxin (Bungarus multicinctus) (UniProt P60615); assay: compounds binding labelled alpha-BTX control protein – biochemical, small-molecule microarray, Alexa647 label, 635/667 nm fluorescence, artefact control for SMM control protein annotation, profiling panel (AID 1117); details: alpha-BTX-A647 binding fluorescence, higher = more signal
Sequence of Alpha-bungarotoxin (Bungarus multicinctus) (P60615 whole entry, looked up): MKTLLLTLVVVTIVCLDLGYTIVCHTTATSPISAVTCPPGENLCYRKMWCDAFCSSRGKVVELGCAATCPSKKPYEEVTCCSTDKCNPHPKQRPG

| SMILES | composite z-score [1] | composite z-score [2] | composite z-score [3] | z-score [4] | composite z-score [5] | composite z-score [6] | composite z-score [7] | composite z-score [8] | composite z-score [9] | composite z-score [10] | composite z-score [11] | z-score [12] | composite z-score [13] | composite z-score [14] | composite z-score [15] | composite z-score [16] | composite z-score [17] | composite z-score [18] | composite z-score [19] | composite z-score [20] |
| --- | --- | --- | --- | --- | --- | --- | --- | --- | --- | --- | --- | --- | --- | --- | --- | --- | --- | --- | --- | --- |
| CC(C)C(=C=CC[C@H](O)c1ccccc1OCCO)CCO | 0.0112 | 0.292 | -0.0417 | 0.232 (inactive) | 0.0544 | -0.144 | -0.585 | -0.449 | -0.679 | 0.913 | 1.31 | -1.32 | -0.378 | -0.274 | 0.0647 | -0.0643 | 0.0639 | -0.0546 | 1.02 | 1.92 |
| C=CCC(OC(C)=O)[C@@H]1[C@@H](N(Cc2cc3ccccc3o2)C(=O)c2cccc3ccccc23)c2cc(OCCCO)ccc2N1C(=O)Cc1ccc2ccccc2c1 (stereo not given in full) | 0.53 | 0.224 | 0.471 | -0.904 (inactive) | 0.0259 | -0.925 | -0.221 | 0.0969 | -0.0207 | 1.02 | 0.0073 | -0.751 | -0.31 | 0.191 | 0.223 | -0.124 | 0.0711 | -0.366 | -0.089 | 0.474 |
| O=C1O[C@@H](c2ccccc2)[C@@H](c2ccccc2)N2[C@@H](c3ccccc3OCCO)[C@]3(C(=O)Nc4ccc(C#CC5(O)CCCCCC5)cc43)[C@@H](C(=O)NC[C@H](O)c3ccccc3)[C@H]12 | 1.06 | 1.64 | 0.204 | -0.525 (inactive) | 1.3 | 0.868 | 0.265 | 1.08 | 0.283 | 1 | 1.41 | -3.23 | -0.24 | 0.819 | 0.923 | 0.0912 | 0.681 | 1.86 | 0.0197 | 0.728 |
| CN(C)CCCC[C@@H]1NC(=O)[C@H]2C[C@@H](C(=O)NCCCCCNC(=O)CS)[C@@H](c3ccc(O)cc3)N2C1=O | 0.133 | 0.0417 | 0.308 | 1.1 (inactive) | -1.2 | -0.53 | -0.483 | -1.39 | -0.653 | 0.0182 | -0.781 | 0.579 | -1.34 | -0.0462 | 0.586 | -0.124 | -0.0396 | -0.0793 | 0.172 | 0.808 |
| O=C1OCCC=C[C@H]2OC34C=CCN(c5ccc6ccccc6c5)C(=O)[C@H]3N(CCCCCCO)C(=O)[C@@H]4C12 (stereo not given in full) | 0.924 | -0.0082 | 0.187 | -0.225 (inactive) | -0.916 | -0.817 | -1.07 | -0.917 | -1.26 | 0.56 | 0.404 | 0.0919 | -0.431 | -0.611 | -0.321 | -0.176 | -0.0337 | -0.201 | 0.164 | -1.37 |
| O=S(=O)(NCCCO)c1ccc(Br)cc1 | 0.373 | 0.101 | 0.248 | -1.03 (inactive) | 0.568 | 0.309 | 0.598 | 0.175 | -0.0155 | 0.363 | 0.54 | -0.164 | 0.548 | 0.873 | 0.698 | 0.0251 | -0.138 | -0.122 | 0.365 | 0.284 |

— PubChem BioAssay
